Data: PubChem BioAssay (NCI)
About 83,000 compounds went through this panel and 20% of them were active in at least one assay; those are over-represented in the sample as a whole.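 Method: cells in 96-well plates; compound added at one concentration; 48 h incubation; percent growth measured; values under 10 scored active.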 Calls of active or inactive are those of the source.

System: BT-549 breast
Test: NCI-60 one-dose screen, 48 h (100 = growth as untreated, 0 = no growth, -100 = all killed)
Settings: 10 µM unless noted
Method: Growth inhibition of the BT-549 human tumor cell line is measured as a screen for anti-cancer activity. Cells are grown in 96 well plates and exposed to the test compound for 48 hours. Compounds are tested at a single concentration, which is 10^-5 M for most compounds. The reported endpoint is percent growth (GI% or GIPRCNT), where numbers from 0 - 100% represent growth inhibition, and numbers from -100% - 0 represent cell death. For example, a value of 40 represents 60% growth inhibition. A value of 0 means no net growth occurred over the course of the experiment. A value of -40 indicates 40% of cells at the beginning of the experiment died by the end of the experiment. A value of -100 means all cells are dead at the end of the experiment.
NCI-60 Human Tumor Cell Lines Screen was performed using the standard one-dose NCI protocol, which is described in more detail at https://dtp.cancer.gov/discovery_development/nci-60/default.htm.
Compounds with GIPRCNT values below 10 were considered active. Activity score was based on GIPRCNT using the following formula: […]
Score is 0 for GIPRCNT values of 100 or above, 50 for GIPRCNT values of 0, and 100 for GIPRCNT values of -100.

| Structure (SMILES) | growth |
| --- | --- |
| CN1CC(c2ccc(Br)cc2)C(C(=O)c2ccc(Br)cc2)C12C(=O)Nc1ccccc12 (stereo not given) | 100% (inactive) |
| COc1cc(OC)c2c(=O)c3c(CC=C(C)C)cc(OC)c(O)c3oc2c1 | 77.5% (inactive) |
| COc1ccc(Nc2ncc(I)c(NCCCNC(=O)C3CCC3)n2)cc1 | -73.8% (active) |
| C=CN(C(=O)N1CCN(c2cc3c(cc2F)c(=O)c(C(=O)O)cn3C2CC2)CC1)c1nc(-c2ccccc2)cs1 | 101% (inactive) |
| COc1ccc(C=Nc2c(C(=O)Nc3cccc(Cl)c3C)sc3nc(C)c(C(=O)/C=C/c4ccc(OC)cc4)cc23)cc1 | 40% (inactive) |
| COc1ccc(Oc2ccc(/C=C/C(=O)c3cc4ccccc4oc3=O)cc2)cc1 | 81% (inactive) |
| N#Cc1ccc(/C=C/c2cn(-c3ccccc3)nc2-c2cccc([N+](=O)[O-])c2)cc1 | 40.5% (inactive) |
| CN(C)c1ccc([C@@H](C(=O)Nc2cccc([N+](=O)[O-])c2)N(C(=O)c2cc3ccccc3[nH]2)c2cccc([N+](=O)[O-])c2)cc1 | 95.4% (inactive) |
| COc1ccccc1S(=O)(=O)Nc1ccc2c3c(cc(CCC(=O)NCCCCNc4cccc5c4C(=O)N(C4CCC(=O)NC4=O)C5=O)cc13)C(=O)N2C (stereo not given) | -10.9% (active) |
| Oc1nc(NCc2ccccc2)sc1/C=C1\C=Nc2ncccc21 | 42.7% (inactive) |
| Nc1c(Br)cc2c(c1Br)Cc1cc([N+](=O)[O-])ccc1-2 | 110% (inactive) |
| CCN(CC)CCOc1ccc(C(=O)/C=C\c2ccc(Cl)cc2Cl)cc1 | 31.6% (inactive) |
| O=C(Oc1ccc2c(c1)sc1nc(-c3ccccc3)[nH]c(=O)c12)C(F)(F)F | 44.3% (inactive) |
| COc1cccc(CNc2c3ccccc3nc3ccccc23)c1OC | 59.7% (inactive) |
| Cn1c2ccccc2c2c3c(c4c5cc(Br)ccc5n(C)c4c21)C(=O)N(O)C3=O | 41.2% (inactive) |
| CCCCCc1ccc(S(=O)(=O)Nc2cc(-c3csc(NC(C)=O)n3)ccc2N2CCN(C)CC2)cc1 | 63.9% (inactive) |
| Cc1cc(Cl)nc(N2CCN(CCNc3ccnc4cc(Cl)ccc34)CC2)n1 | 47% (inactive) |
| CCCC(O)Cn1ncc(C(=O)OCC)c1NC(=O)NCc1cccc(C(F)(F)F)c1 (stereo not given) | 77.8% (inactive) |
| O=C1OCC2=C1C(c1ccccc1)c1cc3c(cc1N2CCO)OCCO3 (stereo not given) | 14.1% (inactive) |
| COC1C(O)CC(OC2CC(OC3CC(O[C@@H]4C(=O)c5c(cc6cc(OC7CC(OC8CC(O)C(O)C(C)O8)C(O)C(C)O7)c(C)c(O)c6c5O)CC4[C@H](OC)C(=O)O)OC(C)C3O)OC(C)C2O)OC1C (stereo not given in full) | 21.4% (inactive) |

| Structure (SMILES) | growth |
| --- | --- |
| O=c1ccc2ccc(OCCN3CCCCC3)cc2o1 | 100% (inactive) |
| C=CN(C(=O)N1CCN(c2cc3c(cc2F)c(=O)c(C(=O)O)cn3C2CC2)CC1)c1nc(-c2ccc(Cl)cc2)cs1 | 63.1% (inactive) |
| O=CN1N=C(c2cccc(Nc3ccnc4cc(Cl)ccc34)c2)CC1c1ccc(Cl)cc1 (stereo not given) | 8.58% (active) |
| C#Cc1cccc(NC(=O)C2CCCCN2C(=O)CCl)c1 (stereo not given) | -55.9% [8.25 µM] (active) |
| O=C(Cn1nc(-c2cccc3ccccc23)ccc1=O)NCc1cccc(Cl)c1 | 44.3% [50 µM] (inactive) |
| COc1ccc(Nc2ncc(C#N)c(NCCCNC(=O)C3CCC3)n2)cc1 | 70.6% (inactive) |
| CN(C)c1ccc(CNCCO)cc1 | 75.7% (inactive) |
| CNC(=O)c1cc(Oc2ccc3c(c2)sc2nc(-c4ccc(Cl)c(C(F)(F)F)c4)cn23)ccn1 | 45.9% (inactive) |
| CCOC(=O)NC(=S)n1oc(=O)c2ccccc21 | 111% (inactive) |
| N#Cc1c(-c2ccccc2)cc(-c2ccccc2)n(CCCCC(=O)NO)c1=O | 52.8% (inactive) |
| C=C1CC[C@@H]2C(C)(C)[C@H](O)CC[C@@]2(C)[C@@H]1COc1ccc2ccc(=O)oc2c1 | 5.68% (active) |
| N#Cc1c(-c2ccc(Cl)cc2)nc(NN=Cc2ccc[nH]2)nc1N1CCOCC1 | 16.9% (inactive) |
| CCN(CC)CCn1c2ccc(OC)cc2c2sc3cc(O)ccc3c(=O)c21 | 62.7% (inactive) |
| O=C1C=C(SCCO)C(=O)c2ccccc21 | -26.5% (active) |
| Cc1ccc2nc(-c3ccc(C(=O)N/N=C/c4ccc([N+](=O)[O-])cc4)cc3)[nH]c2c1 | 106% (inactive) |
| CCCC(=O)NC(c1ccc2c(c1)OCO2)c1cc(Cl)c2cccnc2c1O (stereo not given) | 63.3% (inactive) |
| CCCCn1c(NC(C)=O)c(S(=O)(=O)c2ccccc2)c2nc3ccccc3nc21 | 103% (inactive) |
| O=C(OCc1ccc2c(Cl)cc(Cl)c(O)c2n1)N1CCN(C(=O)c2cc3ccccc3[nH]2)CC1 | 50.6% (inactive) |
| O=C(Nc1ccc(Oc2cccc(Cl)c2)c(Cl)c1)c1cccnn1 | 98.5% (inactive) |
| O=S(=O)(Nc1ccc2ccccc2c1)c1ccc(-c2cnc(C3CC3)o2)cc1 | 62.6% (inactive) |
